Read-out in one test: Decorin, DCN (gene 1634)
In words: BSK_MyoF_Decorin: BioMAP Diversity Plus: MyoF Assay for Decorin Biomarker Activity (AID 2284265). Particulars: primary human lung fibroblasts. In outline: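 In this multiplexed fibroblast system, secreted or surface decorin is detected by ELISA one day after dosing, with increases scored against the DMSO vehicle.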

Test [1] can be described thus: BSK_MyoF_SRB: Viability Assessment in the BioMAP Diversity Plus: MyoF Assay (AID 2284267).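 Also: total protein by SRB absorbance in parallel cultures as cytotoxicity measure; cells assessed 24 h after compound addition.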 Particulars: primary human lung fibroblasts. In outline:
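In this viability endpoint, fibroblasts from human lung are treated for 24 h, TCA-fixed, SRB-stained (0.1%) and read at 560 nm. Gain of signal relative to DMSO defines activity.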

Read-out in test [2]: Matrix Metallopeptidase 1 (MMP1), MMP1 (gene 4312)
In words: BSK_MyoF_MMP1: BioMAP Diversity Plus: MyoF Assay for Matrix Metallopeptidase 1 (MMP1) Biomarker Activity (AID 2284268). The note with it: primary human lung fibroblasts. In outline: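 Fibroblasts from human lung receive compound for 24 h before ELISA quantitation of MMP1. DMSO serves as baseline, and the endpoint is fitted for signal gain.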

Read-out in test [3]: TIMP metallopeptidase inhibitor 1 (TIMP1), TIMP1 (gene 7076)
Description: BSK_MyoF_TIMP1: BioMAP Diversity Plus: MyoF Assay for TIMP metallopeptidase inhibitor 1 (TIMP1) Biomarker Activity (AID 2284269). The note with it: primary human lung fibroblasts. Put shortly: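 Primary human lung fibroblasts, MyoF multiplex system; chemical exposure 24 h; TIMP-1 by ELISA; positive fitting direction vs DMSO control.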

Read-out in test [4]: Intercellular Adhesion Molecule 1 (ICAM1), ICAM1 (gene 3383)
In words: BSK_BE3C_ICAM1: BioMAP Diversity Plus: BE3C Assay for Intercellular Adhesion Molecule 1 (ICAM1) Biomarker Activity (AID 2284278).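 Also: cell-surface ICAM-1 protein level quantified by ELISA.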 Particulars: primary human bronchial epithelial cells. In outline:
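hu bronchial epithelial primary cells, 24 h cpd exposure, ICAM-1 ELISA; gain-of-signal fit vs DMSO baseline.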

Read-out in test [5]: Interferon-inducible T-cell alpha chemoattractant (ITAC), CXCL11 (gene 6373)
Description: BSK_BE3C_ITAC: BioMAP Diversity Plus: BE3C Assay for Interferon-inducible T-cell alpha chemoattractant (ITAC) Biomarker Activity (AID 2284279). The note with it: primary human bronchial epithelial cells. Put shortly:
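Steps: dose human bronchial epithelial cells with chemical; incubate 24 h; measure I-TAC by ELISA; fit endpoint in positive direction against DMSO control. Cytotoxicity was checked in parallel cultures by SRB staining at harvest.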

Read-out in test [6]: Interleukin-8 (IL8), CXCL8 (gene 3576)
In words: BSK_BE3C_IL8: BioMAP Diversity Plus: BE3C Assay for Interleukin-8 (IL8) Biomarker Activity (AID 2284280). The note with it: primary human bronchial epithelial cells. Put shortly:
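Primary human bronchial epithelial cells (BE3C system) were exposed to test chemical for 24 h, and IL-8 levels were then measured by ELISA. Activity was fitted in the positive (gain-of-signal) direction against a DMSO negative-control baseline.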

Read-out in test [7]: Epidermal growth factor receptor (EGFR), EGFR (gene 1956)
In words: BSK_BE3C_EGFR: BioMAP Diversity Plus: BE3C Assay for Epidermal growth factor receptor (EGFR) Biomarker Activity (AID 2284281). Particulars: primary human bronchial epithelial cells. In outline: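 Human primary bronchial epithelial cells were exposed to compound for 24 h, and cell-surface EGFR was then quantified by ELISA. Activity was fitted in the positive direction against the DMSO vehicle baseline.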

Read-out in another test: KRT18 (gene 3875)
Description: BSK_BE3C_Keratin818: BioMAP Diversity Plus: BE3C Assay for Keratin 818 Biomarker Activity (AID 2284282). Particulars: primary human bronchial epithelial cells. In outline:
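In this multiplexed primary-cell system, bronchial epithelial cells were dosed and harvested at 24 h. Keratin 8/18 was determined by ELISA and analysed for increases over DMSO controls.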

Read-out in test [8]: Matrix Metallopeptidase 9 (MMP9), MMP9 (gene 4318)
Description: BSK_BE3C_MMP9: BioMAP Diversity Plus: BE3C Assay for Matrix Metallopeptidase 9 (MMP9) Biomarker Activity (AID 2284283). Particulars: primary human bronchial epithelial cells. In outline:
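Endpoint is the ELISA MMP-9 signal in human primary bronchial epithelial cultures taken 24 h after chemical dosing. DMSO serves as negative control and baseline, with gain-of-signal fitting.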

Read-out in test [9]: Plasminogen activator inhibitor-1 (PAI1), SERPINE1 (gene 5054)
Description: BSK_CASM3C_PAI1: BioMAP Diversity Plus: CASM3C Assay for Plasminogen activator inhibitor-1 (PAI1) Biomarker Activity (AID 2284284).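 Also: PAI-1 protein level measured by ELISA 24 h after dosing.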 Particulars: primary human coronary artery smooth muscle cells.

Read-out in test [10]: Monocyte Chemoattractant Protein-1 (MCP1), CCL2 (gene 6347)
In words: BSK_hDFCGF_MCP1: BioMAP Diversity Plus: hDFCGF Assay for Monocyte Chemoattractant Protein-1 (MCP1) Biomarker Activity (AID 2284285). Particulars: primary human foreskin fibroblasts. In outline: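 MCP-1 ELISA readout was taken 24 hours after dosing primary human dermal fibroblasts in the hDFCGF system, with DMSO as baseline. Parallel sulforhodamine B staining of total protein tracked overt cytotoxicity.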

Read-out in test [11]: Intercellular Adhesion Molecule 1 (ICAM1), ICAM1 (gene 3383)
In words: BSK_hDFCGF_ICAM1: BioMAP Diversity Plus: hDFCGF Assay for Intercellular Adhesion Molecule 1 (ICAM1) Biomarker Activity (AID 2284287). Particulars: primary human foreskin fibroblasts. Put shortly:
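ICAM-1 ELISA readout 24 h after dosing, DMSO as baseline, in human dermal foreskin fibroblast cultures. Cytotoxicity checked in parallel wells by SRB staining (0.1% SRB, 10% TCA fixation, 560 nm).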

Read-out in test [12]: TIMP metallopeptidase inhibitor 2 (TIMP2), TIMP2 (gene 7077)
In words: BSK_hDFCGF_TIMP2: BioMAP Diversity Plus: hDFCGF Assay for TIMP metallopeptidase inhibitor 2 (TIMP2) Biomarker Activity (AID 2284289). The note with it: primary human foreskin fibroblasts. Put shortly:
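Primary human foreskin fibroblasts in the hDFCGF system, dosed for 24 h; TIMP-2 level measured by ELISA, fitted in the positive direction against DMSO; cytotoxicity checked in parallel by sulforhodamine B total protein staining.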

Read-out in test [13]: Thrombomodulin, THBD (gene 7056)
In words: BSK_LPS_Thrombomodulin: BioMAP Diversity Plus: LPS Assay for Thrombomodulin Biomarker Activity (AID 2284296). Particulars: primary human HUVEC with PBMC. Put shortly:
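Thrombomodulin on the surface of LPS-activated endothelial/PBMC co-cultures was quantified by ELISA at 24 hours post-dosing, with DMSO as baseline. Parallel SRB total-protein staining flagged overt cytotoxicity.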

A short description of test [14]: IUF_NPC2c_oligodendrocyte_migration_120hr: Leibniz Research Institute for Environmental Medicine (IUF) 120-hour Neural Progenitor Cell Migration Assay for Oligodendrocyte Migration (NPC2c) (AID 2284297).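 Also: O4-positive oligodendrocyte migration distance divided by radial glia migration distance.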 In outline: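 Using fetal brain neural progenitor spheres differentiating in N2 medium at 37C, compounds were present for 120 h. Oligodendrocyte migration distance, normalized to radial glia migration, was measured from imaged O4 staining.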

A short description of test [15]: IUF_NPC2a_radial_glia_migration_120hr: Leibniz Research Institute for Environmental Medicine (IUF) 120-hour Neural Progenitor Cell Migration Assay for Radial Glia Migration (NPC2a) (AID 2284298). In outline: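 Exposure of 0.3 mm primary hNPC spheres runs day 0 to 120 h with a half-volume medium change at day 3. Fixed cells get Hoechst staining; high-content analysis of nuclear positions yields radial glia migration distance per well, compared against DMSO controls.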

Test [16] in a line: IUF_NPC2a_radial_glia_migration_72hr: Leibniz Research Institute for Environmental Medicine (IUF) 72-hour Neural Progenitor Cell Migration Assay for Radial Glia Migration (NPC2a) (AID 2284299). In outline:
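Spheres of human primary neural progenitors migrate on poly-D-lysine/laminin under compound exposure at 37C, 5% CO2. The 72 h radial glia migration distance comes from brightfield images, measured manually.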

A short description of test [17]: IUF_NPC2b_neuronal_migration_120hr: Leibniz Research Institute for Environmental Medicine (IUF) 120-hour Neural Progenitor Cell Migration Assay for Neuron Migration (NPC2b) (AID 2284300). In outline: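 Fetal human NPC spheres migrate on PDL/laminin during 120 h compound treatment; neuronal migration distance, glia-normalized, scored versus DMSO control.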
Test [18] can be described thus: IUF_NPC3_neuronal_differentiation_120hr: Leibniz Research Institute for Environmental Medicine (IUF) 120-hour Neuronal Differentiation Assay (NPC3) (AID 2284301). In outline:
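Value is percent TUBB3-positive neurons among Hoechst-stained nuclei in the migration area, scored by trained CNN after 120 h differentiation. Primary hNPC spheres on poly-D-lysine/laminin, N2 medium, continuous dosing from day 0, half-refeed day 3; DMSO reference.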

Activity calls are given as the source filed them. The calls were made as follows: active = hit-call score of the fitted dose curve at least 0.9, where 1 is the maximum; inactive = score below 0.9.

The term AC50 denotes the midpoint of the concentration-response curve, whichever way the signal moves.

On to `C#CC1(O)CC[C@H]2[C@@H]3CCC4=CCCC[C@@H]4[C@H]3CC[C@@]21C` (some centres undefined), for which the AC50 was 31.4 µM (active) with Decorin, DCN (gene 1634); 30.1 µM (active) in test [1]; 33.1 µM (active) in test [3]. Also, the result in test [2] was inactive.
With `CCOc1nc(F)cc2nc(S(=O)(=O)Nc3c(Cl)cccc3C(=O)OC)nn12`, the outcome with Decorin, DCN (gene 1634) is “inactive”; in test [1] it was “inactive”; in [2], “inactive”; in [3] it was “inactive”.
Turning to `c1ccc2c(c1)ccc1cc3c(ccc4ccccc43)cc12`, the outcome with Decorin, DCN (gene 1634) was “inactive”; in test [1], “inactive”; in test [2] it was “inactive”; in [3], “inactive”.
As to `CC(C)C(=O)C(C)C`, the outcome is “inactive” with Decorin, DCN (gene 1634); “inactive” in [1]; “inactive” in test [2]; “inactive” in [3].
`c1ccc(-c2ccccn2)nc1`: the outcome with Decorin, DCN (gene 1634) was “inactive”; in test [1], “inactive”; in test [2], “inactive”; in [3], “inactive”.
Regarding `c1ccc2c(c1)ccc1ncccc12`, the outcome in the test with Decorin, DCN (gene 1634) was “inactive”; in test [1], “inactive”; in test [2], “inactive”; in test [3] it was “inactive”.
In the case of `C=C[Si](OC(C)=O)(OC(C)=O)OC(C)=O`, the result (in test [4]; in test [5]; in test [6]; in test [7]; with KRT18 (gene 3875); in [8]) was inactive. For the same compound, the outcome in test [9], in test [10], in test [11], in test [12] and in [13] was inactive.
With `C=CC=CC=CCCCCC`, the outcome with Decorin, DCN (gene 1634) was “inactive”; in test [1] it was “inactive”; in test [2] it was “inactive”; in test [3] it was “inactive”.
As for `S=C(NC1CCCCC1)NC1CCCCC1`, the outcome with Decorin, DCN (gene 1634) was “inactive”; in [1], “inactive”; in test [2], “inactive”; in test [3], “inactive”.
On to `O=C1CCCN1CCO`, for which the result (in test [4]; in test [5]; in test [6]; in test [7]; with KRT18 (gene 3875); in [8]) was inactive. In addition, the result in test [9], in test [10], in [11], in test [12] and in test [13] was inactive.
As to `CCCCCCCCc1ccc(Nc2ccc(CCCCCCCC)cc2)cc1`, the outcome is “inactive” in the test with Decorin, DCN (gene 1634); “inactive” in [1]; “inactive” in test [2]; “inactive” in test [3].
Consider `O=c1c2ccccc2oc2ccccc12`, for which the outcome in the test with Decorin, DCN (gene 1634) is “inactive”; in test [1] it was “inactive”; in test [2], “inactive”; in test [3], “inactive”.
On to `C=CC(=O)OCC(Br)CBr` (centres undefined), for which the outcome in the test with Decorin, DCN (gene 1634) was “inactive”; in [2], “inactive”. Besides, the AC50 in [1] and in test [3] was 20 µM (active) each time.
Take `COc1ccc2nc(N)sc2c1`: the outcome with Decorin, DCN (gene 1634) is “inactive”; in test [1], “inactive”; in test [2], “inactive”; in test [3] it was “inactive”.
As for `CCCCC(CC)COC(=O)c1ccccc1O` (centres undefined), the outcome with Decorin, DCN (gene 1634) was “inactive”; in [1], “inactive”; in test [3] it was “inactive”. Further, in test [2], the AC50 is 10 µM (active).
Regarding `CO[Si](OC)(OC)c1ccccc1`, the outcome (in [4]; in [5]; in [6]; in [7]; in the test with KRT18 (gene 3875); in test [8]) was inactive. Also, the outcome in [9], in [10], in [11], in [12] and in [13] was inactive.
Consider `CN1C(=O)N(C)C(O)C1O` (centres undefined), for which the result (in [4]; in test [5]; in test [6]; in test [7]; with KRT18 (gene 3875); in test [8]) was inactive. For the same compound, the result in test [9], in test [10], in test [11], in test [12] and in test [13] was inactive.
For the compound `CC1(C)S[C@@H]2[C@H](NC(=O)COc3ccccc3)C(=O)N2[C@H]1C(=O)O`, the outcome in [14], in test [15], in test [16], in test [17] and in test [18] was inactive.
`N#[N+]c1ccc2c(S(=O)(=O)[O-])cccc2c1O`: the outcome is “inactive” with Decorin, DCN (gene 1634); “inactive” in test [1]; “inactive” in test [2]; “inactive” in test [3].
As to `CC(C)(c1cc(Br)c(OCCO)c(Br)c1)c1cc(Br)c(OCCO)c(Br)c1`, the AC50 with Decorin, DCN (gene 1634) is 9.76 µM (active); in [1], 5.78 µM (active); in test [2] it was 9.32 µM (active); in test [3] it was 9.33 µM (active).

The values are drawn from PubChem BioAssay (EPA / NIEHS).
